Assay outcomes as filed in PubChem.
Hits are enriched below; roughly 1.1% of the tested compounds scored in any of these assays.
AmpC inh no detg: AmpC beta-lactamase inhibition without detergent; P00811; AmpC nitrocefin hydrolysis, absorbance 480 nm, 0.0001% Triton; Potency, µM (titrated, usually from 57.1 µM), for inactives: at the top dose activity change, negative = inhibition, most hits filed as inhibitors; 330,000 tested, 0.52% active; AID 485341;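 note: plate controls were no compound for no effect and no enzyme for full effect; nearly all actives have a fitted effect of over 20% in size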
Target sequence (P00811 whole entry, looked up): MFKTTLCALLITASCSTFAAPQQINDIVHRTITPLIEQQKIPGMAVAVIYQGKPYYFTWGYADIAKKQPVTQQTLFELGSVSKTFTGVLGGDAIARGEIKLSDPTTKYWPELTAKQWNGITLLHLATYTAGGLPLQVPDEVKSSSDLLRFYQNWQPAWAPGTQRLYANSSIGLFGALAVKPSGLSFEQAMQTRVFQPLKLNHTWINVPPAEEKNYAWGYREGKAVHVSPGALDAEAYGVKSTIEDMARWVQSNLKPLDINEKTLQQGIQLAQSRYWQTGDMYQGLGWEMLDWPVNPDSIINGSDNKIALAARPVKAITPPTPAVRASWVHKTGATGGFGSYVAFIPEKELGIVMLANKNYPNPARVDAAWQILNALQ
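20 mM phosphate pH 7.0 + 0.01% (detergent screen) or 0.0001% Triton X-100; 5.3 nM AmpC reagent; cpd preinc 15 min RT; nitrocefin (800 uM stock) to start; A480 q20 s × 4 min; Activity was normalised to no-enzyme and no-compound control wells.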
Vaccinia mCherry: vaccinia inhibition (mCherry reporter); Vaccinia virus mCherry reporter infection, fluorescence; AID 720579; 310,000 tested, 0.63% active; Potency, µM (doses to about 36.5 µM), inactives show top-dose activity change, negative = inhibition, usual class: inhibitors; calls by dose curve; tested in A549 cells; note: nearly all actives have a fitted effect of over 35% in size
VACV Venus inh: inhibitors of vaccinia virus (Venus reporter) | Vaccinia virus Venus reporter expression, fluorescence | Potency, µM (doses to about 36.5 µM), inactives show top-dose activity change, negative = inhibition, actives largely listed as inhibitors | 330,000 tested, 0.46% active | AID 720580; calls by dose curve; tested in A549 cells; note: nearly all actives have a fitted effect of over 30% in size
AmpC inh detg: blocks E. coli AmpC beta-lactamase in detergent assay; P00811; AmpC hydrolysis of nitrocefin, absorbance 480 nm, 0.01% Triton; Potency, µM (highest dose often 114 µM), without a hit: at the highest dose activity change, negative = inhibition, most hits filed as inhibitors; 370,000 tested, 0.041% active;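 note: 0% = no-compound wells and -100% = no-enzyme wells; nearly all actives have a fitted effect of over 25% in size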
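20 mM phosphate pH 7.0 + 0.01% (detergent screen) or 0.0001% Triton X-100; 5.3 nM AmpC reagent; cpd preinc 15 min RT; nitrocefin (800 uM stock) to start; A480 q20 s × 4 min; Activity was normalised to no-enzyme and no-compound control wells.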
An asterisk follows results filed as active; i = inactive; ? = inconclusive; · = no result shown. Unless noted, calls come from the whole dose curve; as a rule, active = well fitted curve in the direction sought with a large enough effect; inconclusive = small, poorly fitted or top-dose-only effect, or another doubt; inactive = no such curve, though single readings can be large; an effect the other way counts as inactive or inconclusive. Unless noted, % is set by controls: 0 for no effect and ±100 for the full control effect; potency is the fitted concentration of half-maximal effect.

SMILES	AmpC inh no detg	Vaccinia mCherry	VACV Venus inh	AmpC inh detg
Cc1ccccc1-c1ccc(CN2CCc3nnc(C(NS(C)(=O)=O)C(C)C)n3CC2)cc1 (stereo not drawn)	·	-4.1%	-18.0%	·
COCC(=O)NCc1ccc2c(c1)cc(C)n2C	7.4%	i	3.4%	-2.6%
COc1ccc2[nH]c3c(c2c1)CCN1C(=O)C(CC(=O)NCc2cccc(C(F)(F)F)c2)C[C@H](C(=O)N2CCCCC2)[C@@]31C (stereo partly drawn)	177.4%	?	?	·
O=C(/C=C/c1ccc([N+](=O)[O-])cc1)Nc1cccc(C(=O)Nc2ccccc2C(=O)O)c1	35.5µM*	·	·	4.8%
O=C(C[C@H]1C[C@H](C(=O)N2CCOCC2)[C@@]2(CCC3CCCC3)c3[nH]c4cc(-c5ccco5)ccc4c3CCN2C1=O)NCCCn1ccnc1	213.2%	-28.8%	10µM*	·
COc1ccc(CCN(C)C(=O)c2cnn(-c3nccc(-c4ccc(C)o4)n3)c2C)cc1OC	·	-17.3%	-11.3%	·
CC[C@@H](C(=O)[C@@H](C)[C@@H](O)[C@H](C)CCc1ccc(C)c(O)c1C(=O)O)[C@H]1O[C@](CC)([C@H]2CC[C@](O)(CC)[C@H](C)O2)C[C@@H]1C	25.3%	?	10µM*	3.9%
COc1ccc(CN2CCN(c3nc4ccccc4s3)CC2)cc1	-2.6%	i	-12.2%	-4.4%
NNC(=O)c1ccc2[nH]c3c(c2c1)CCCC3	25.1µM*	·	·	1.5%
CCc1nc2cc(C(=O)N(C)C3CCOC3)cc(NC(=O)c3ccccc3OC)c2n1C (stereo not drawn)	·	-19.3%	-15.9%	·
CCOC(=O)N1CCN(C(=O)CS(=O)(=O)c2cn(Cc3ccccc3Cl)c3ccccc23)CC1	3.98µM*	i	-12.4%	?
COc1ccc(S(=O)(=O)n2ccc(C(C)Oc3ccc(-c4ccccc4)c(F)c3)n2)cc1 (stereo not drawn)	0.398µM*	?	?	2.8%
CO[C@H]1[C@H](NC(=O)c2cccs2)c2ccccc2C12CCN(Cc1cccn1-c1ccccn1)CC2	·	-15.2%	-4.2%	·
COc1ccc2c(c1)OC(C)CN(CCNC(=O)c1ccc(-n3cccn3)cc1)C2 (stereo not drawn)	·	-25.9%	-11.0%	·
CCCCNc1c(-c2ccc(OC)c(SC3CCCCC3)c2)nc2ccc(C)cn12	30.2%	10µM*	11.2µM*	·
NN(CCO)C(=S)Nc1ccc(Cl)cc1	-18.6%	10µM*	?	1.2%
O=C(/C=C/c1cccnc1)c1ccc([N+](=O)[O-])cc1	-9.5%	?	-24.8%	-0.4%
CCCN(CCC)c1nc(-c2ccccn2)nc2ccccc12	33.0%	4.47µM*	?	?
COC(=O)c1cccc(C(=O)NCc2nc(-c3cccc(NC(=O)c4ccoc4C)c3)oc2C)c1	·	-26.4%	-23.0%	·
COc1cc2c(NC3CCN(C(C)C)CC3)nc(N3CCCN(C)CC3)nc2cc1OCCCN(C)C	·	?	0.251µM*	·
O=S(=O)(Nc1cc(Sc2ncn[nH]2)c(O)c2ccccc12)c1ccccc1	-44.9%	6.31µM*	2.51µM*	-2.3%
O=[N+]([O-])/C(C(=C(Cl)Cl)N1CCOCC1)=C1\NCCO1	-14.9%	15.8µM*	10µM*	-4.1%
C=C1CC2(OC1=O)c1ccccc1CCc1ccccc12	·	?	14.1µM*	·
COc1ccc(/C=C2\CCc3ccccc3C2=O)cc1OC	46.0%	7.94µM*	?	-1.6%
Nc1ncccc1OCc1cccc(C(F)(F)F)c1	-17.2%	i	-19.2%	-0.2%
SMILES	AmpC inh no detg	Vaccinia mCherry	VACV Venus inh	AmpC inh detg
O=C(c1cn[nH]c1)N1CCc2c([nH]c3ccccc23)C1c1c(F)cccc1Cl (stereo not drawn)	35.2%	10µM*	-15.0%	9.2%
C[C@@H]1CN([C@H](C)CO)C(=O)CCCn2nncc2CO[C@H]1CN(C)S(=O)(=O)c1cccc(C#N)c1	·	?	5.01µM*	·
CN(C)CCNc1ccc2ncn3c4ccc(O)cc4c(=O)c1c23	·	0.794µM*	1.12µM*	·
Cc1ccc(NC(=O)c2ccc(NC(=O)C3CCCC3)cc2)c(C)c1	·	-21.9%	-10.3%	·
Brc1cccc(-c2nnc(SCc3nc4ccccc4[nH]3)o2)c1	-23.9%	10µM*	?	-9.9%
Nc1ccn(C2OC(COC(=O)C34CC5CC(CC(C5)C3)C4)C(O)C2O)c(=O)n1 (stereo not drawn)	·	0.316µM*	?	·
COC(=O)C1(C(=O)OC)NOC2C(=O)N(N(C)c3ncc(C(F)(F)F)cc3Cl)C(=O)C21 (stereo not drawn)	-26.5%	i	-6.7%	4.6%
Cc1ccc2occ(CN3CCOc4ccc(C(C)(O)COc5ccccc5)cc4C3)c(=O)c2c1 (stereo not drawn)	·	-20.0%	3.1%	·
Nc1nc(N)c2nc(CNc3ccc(C(=O)N[C@@H](CCC(=O)O)C(=O)O)cc3)cnc2n1	·	-13.1%	-1.4%	·
CCN(CC)C(=O)[C@H]1C[C@H](CC(=O)NCc2ccco2)C(=O)N2CCc3c([nH]c4cc(-c5ccco5)ccc34)[C@]12C	180.0%	-9.4%	?	·
CC1CN(CC(=O)N2CCN(Cc3nccn3C)CC2)Cc2cc(Cl)ccc2O1 (stereo not drawn)	·	-3.6%	-6.6%	·
OC(c1cccnc1)c1ccc2c(c1)CN(Cc1cccc3c1OCO3)CCO2 (stereo not drawn)	·	-1.2%	-9.8%	·
Cc1cc2nc(/N=C(\N)NC(=O)C(C)C)nc(C)c2cc1C	-25.7%	?	1µM*	7.1%
Cc1ccc(CN2CCOc3ccc(CN4CCC(O)(c5cccnc5)CC4)cc3C2)cc1C	·	-22.4%	?	·
COc1cc(CN2CCCC(n3cc(C(=O)N4CCCCC4)nn3)C2)cc2c1OCO2 (stereo not drawn)	·	-0.3%	-3.6%	·
CCCS(=O)(=O)NCc1c(C)ncc2c1CCN(C(=O)c1ccc3[nH]c4c(c3c1)CCCC4)C2	·	-10.2%	6.8%	·
Cc1ccc2nc(CO)[nH]c2c1	·	11.6%	-0.5%	·
Cc1ccc(C=C2C(Cl)=C(Cl)C(Cl)=C2Cl)cc1	15.8µM*	4.4%	9.8%	-1.3%
C[C@H]1COC2=C1C(=O)C(=O)c1c2ccc2c1CCCC2(C)C	?	11.2µM*	11.2µM*	0.9%
CS(=O)(=O)Nc1ccccc1C(=O)Nc1cccc(Cl)c1	-22.1%	?	-22.6%	-0.9%
COc1ccc(OC)c(-c2cc(Cl)c3c(c2)CC(CNC(=O)C(C)N2CCOCC2)O3)c1 (stereo not drawn)	·	-10.9%	8.1%	·
O=c1c2c(nc3c(-c4ccc(Cl)cc4)c[nH]n13)CCCC2	-46.3%	?	4.47µM*	-3.2%
CC1=CCC2C(=O)N(c3ccc4ccccc4n3)C(=O)C2C1 (stereo not drawn)	0.141µM*	·	-28.5%	-0.3%
COc1ccc(NC(=O)COc2cccc3c2OC(C)(C)C3)cc1OC	33.0%	·	·	1.5%
CC(=O)NCc1cc(Cl)c2cccnc2c1O	-5.7%	·	·	-6.5%
CC(O)(COc1ccccc1)c1ccc2c(c1)CN(Cc1cccnc1)CCO2 (stereo not drawn)	·	-19.1%	-4.6%	·
COc1cc(/C=C/C(=O)OCC(=O)NC(=O)NCc2ccco2)ccc1OC(F)F	20µM*	i	-12.8%	·
COc1cc2c(NC3CCN(C)CC3)nc(N3CCCN(C)CC3)nc2cc1OCCCCCN(C)C	·	?	12.6µM*	·
COc1ccc(-c2ccc(C(=O)N(C)Cc3csc(C)n3)c(N3CCC(N4CCc5ccccc5C4)CC3)n2)cc1	·	-8.9%	9.8%	·
